# Assay outcomes as filed in PubChem.
# Rows were chosen to be rich in hits. Some 1.2% of all compounds tested hit in one or more screens of this group.
# RGS4-Gao reg: modulators of RGS4 binding to Galphao, primary screen, biochemical, multiplexed bead flow cytometry. Guanine nucleotide-binding protein G(o) subunit alpha (Homo sapiens), P09471. actives lie on both sides. binding response (% of control), % at 10 µM. hit rate 0.33% among 220,000. AID 1415, 2008; in the data active means binding response below about 49% or above about 150%; inactive means in between;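 further: fluorescent Galphao activated with aluminum fluoride binding bead-coupled RGS4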
# Target sequence (P09471 whole entry, looked up): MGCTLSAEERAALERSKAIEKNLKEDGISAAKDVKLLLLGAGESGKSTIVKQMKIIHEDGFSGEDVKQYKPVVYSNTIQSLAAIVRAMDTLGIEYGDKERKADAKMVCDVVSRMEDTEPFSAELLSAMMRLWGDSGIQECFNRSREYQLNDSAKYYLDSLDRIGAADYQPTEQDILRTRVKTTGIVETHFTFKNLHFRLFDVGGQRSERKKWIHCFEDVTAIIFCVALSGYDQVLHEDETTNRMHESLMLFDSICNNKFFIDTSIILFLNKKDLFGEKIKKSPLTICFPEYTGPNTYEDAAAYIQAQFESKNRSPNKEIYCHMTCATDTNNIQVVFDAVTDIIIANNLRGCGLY
# GSH bead fluor: compound fluorescence on glutathione beads, profiling panel, artefact control, biophysical, 488/530 nm, flow cytometry; hit rate 0.25% among 190,000; fluorescence (KMESF) at 10 µM; GSH beads flow cytometry, compound fluorescence 488/530 nm; hits give high values; in the data active means fluorescence above about 89;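 further: glutathione beads carrying GST-tagged Bcl family fusion proteins plus one bare bead set; values are compound well signal with DMSO vehicle wells as background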
# RGS7-Gao: RGS7-Galphao binding modulators, primary screen, biochemical, multiplexed bead flow cytometry; binding response (% of control), % at 10 µM; actives lie on both sides; Guanine nucleotide-binding protein G(o) subunit alpha (Homo sapiens), P09471; hit rate 0.35% among 220,000; in the data active means binding response below about 49% or above about 150%; inconclusive means no clear call, values can overlap the other calls; inactive means in between;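 further: fluorescent Galphao held in activated GDP-AlF4 state binding bead-coupled RGS7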
# Avidin bead fluor: green autofluorescence of compounds with avidin beads – biophysical, 488/530 nm, flow cytometry, artefact control, profiling panel; compound fluorescence 488/530 nm; hits give high values; fluorescence (KMESF) at 10 µM; hit rate 0.38% among 220,000; AID 1775, 2009; in the data active means fluorescence above about 47
# RGS16-Gao: modulators of RGS16 binding to Galphao, primary screen, biochemical, human proteins, multiplexed bead flow cytometry | Regulator of G-protein signaling 16 (Homo sapiens) + Guanine nucleotide-binding protein … | bead-based flow cytometry RGS16-Galphao binding, fluorescence; actives lie on both sides | binding response (% of control), % at 10 µM | hit rate 0.38% among 220,000;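 further: Galphao activated by GDP with aluminum fluoride before binding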
# RGS8-Gao: RGS8-Galphao binding modulators, primary screen, biochemical, multiplexed bead flow cytometry. response (percent of control binding), % at 10 µM. Guanine nucleotide-binding protein G(o) subunit alpha (Homo sapiens), P09471. actives lie on both sides. AID 1423, 2008. hit rate 0.34% among 220,000; in the data active means response below about 60% or above about 140%; inactive means in between;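 further: Galphao activated as the GDP aluminium fluoride complex binding bead-coupled RGS8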
# RGS4-Gao HTS: modulators of RGS–Galpha-o binding, primary screen, biochemical, multiplexed beads, flow cytometry, RGS4/7/8/16/19 | AID 1504, 2009 | shares compounds with RGS16-Gao | multiplexed bead flow cytometry | hit rate 99% among 1,600 | RGS4–Galpha-o binding response, % at 10 µM;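 further: fluorescently labeled Galpha-o bound to GDP with aluminium fluoride binding biotinylated RGS beads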
# Target sequence (P09471 whole entry, looked up): as above
# Target sequence (P49798 whole entry, looked up): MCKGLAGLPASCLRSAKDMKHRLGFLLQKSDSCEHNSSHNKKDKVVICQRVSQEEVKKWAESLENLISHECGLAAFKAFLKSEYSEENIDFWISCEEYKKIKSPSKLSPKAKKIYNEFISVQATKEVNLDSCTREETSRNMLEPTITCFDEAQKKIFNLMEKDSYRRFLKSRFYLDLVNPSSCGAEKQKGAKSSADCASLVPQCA
# Biotin-avidin: disruption of biotin probe capture by avidin, counter-screen for RGS protein interaction modulators, biochemical, flow cytometry, bead-based. shares compounds with RGS16-Gao. streptavidin beads, fluorescein-biotin binding. inhibition, % at 10 µM. 1,700 tested, under 10 active. AID 1783, 2009;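 active means inhibition above 50%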;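 further: median green fluorescence of gated singlet beads compared with DMSO control wells; 0% = DMSO wells and 100% = complete loss of bead fluorescence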
# RGS8-Gao confirm: RGS8-Galphao binding modulators, confirmation, biochemical, multiplexed bead flow cytometry, single concentration; shares compounds with RGS16-Gao; bead-based flow cytometry RGS8-Galphao binding, fluorescence; actives lie on both sides; binding response (% of control), % at 10 µM; hit rate 3% among 1,700; AID 1836, 2009; in the data active means binding response below about 72% or above about 130%; inactive means in between;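 further: Galphao activated as GDP AlF4 complex before binding bead RGS8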
# RGS7-Gao single: RGS7-Galphao binding modulators, confirmation, biochemical, multiplexed bead flow cytometry, single concentration. shares compounds with RGS16-Gao. bead-based flow cytometry RGS7-Galphao binding; actives lie on both sides. response (percent of control binding), % at 10 µM. hit rate 7.8% among 1,700; in the data active means response below about 75% or above about 130%; inactive means in between;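 further: fluorescent Galphao activated with GDP and aluminum fluoride binding bead-coupled RGS7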
# RGS16-Gao conf: modulators of RGS16-Galphao protein binding, confirmation, biochemical, single concentration, multiplexed bead flow cytometry | shares compounds with RGS16-Gao | bead-based flow cytometry; actives lie on both sides | response (% of control binding), % at 10 µM | hit rate 4% among 1,700 | AID 1838, 2009; in the data active means response below about 74% or above about 130%; inactive means in between;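 further: Galphao activated as the GDP aluminium fluoride complex binding bead-coupled RGS16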
# RGS4-Gao confirm: modulators of RGS4-Galphao protein binding, confirmation, biochemical, single concentration, multiplexed bead flow cytometry; AID 1840, 2009; binding response (% of control), % at 10 µM; actives lie on both sides; hit rate 4% among 1,700; shares compounds with RGS16-Gao; in the data active means binding response below about 74% or above about 130%; inactive means in between
# RGS19-Gao conf: regulators of RGS19-Galphao binding, confirmation, biochemical, single point, multiplexed bead flow cytometry; bead-based flow cytometry RGS19-Galphao binding; actives lie on both sides; shares compounds with RGS16-Gao; response (percent of control binding), % at 10 µM; hit rate 5% among 1,700; AID 1841, 2009; in the data active means response below about 50% or above about 160%; inactive means in between;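 further: 100% = no compound control and 0% = blank background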
# * = called active by the depositor; ? = inconclusive; nt = no result shown; [ ] = remark or other dose. Unless noted, how the calls were made is not given here.
SMILES,RGS4-Gao reg,GSH bead fluor,RGS7-Gao,Avidin bead fluor,RGS16-Gao,RGS8-Gao,Biotin-avidin,RGS8-Gao confirm,RGS7-Gao single,RGS16-Gao conf,RGS4-Gao confirm,RGS19-Gao conf,others
O=C(NCc1ccc(OC(F)(F)F)cc1)C1CC(c2cccc(F)c2)=NO1 (configuration not stated),101,nt,?,12,96,100,nt,nt,nt,nt,nt,nt,
COc1ccc2nc3ccccc3nc2c1NC(=O)c1ccc(Cl)cc1Cl,104,12,103,4,113,104,nt,nt,nt,nt,nt,nt,
Cc1cccc(CSCc2ccc(C(=O)NC3CCCC3)o2)c1,88,26,85,7,90,90,nt,nt,nt,nt,nt,nt,
COc1cc(SSc2cc(OC)cc([N+](=O)[O-])c2N)c(N)c([N+](=O)[O-])c1,102,nt,?,5,39,76,nt,nt,nt,nt,nt,nt,
CCOC(=O)c1sc(NC(=O)Nc2ccc(F)cc2)nc1C,91,4,91,9,25*,73,1,99,105,102,105,103,RGS4-Gao HTS=91*
O=[N+]([O-])c1cccc(COc2ncnc3cc([N+](=O)[O-])ccc23)c1,109,nt,?,4,106,106,nt,nt,nt,nt,nt,nt,
O=S1(=O)[C@H]2C[C@@H]3C=C[C@]2(CN1Cc1ccc(C(F)(F)F)cc1)O3,99,nt,?,12,100,83,0,101,88,97,95,80,
CCN1CCN(Cc2c(O)ccc3c2O/C(=C\C=C\c2ccccc2)C3=O)CC1,106,11,103,17,187*[activator],117,-1,100,101,99,101,100,RGS4-Gao HTS=106*
Cc1cccc2nc(-c3ccccc3)nc(N[C@@H](CO)c3ccccc3)c12,98,9,97,2,88,91,nt,nt,nt,nt,nt,nt,
Cc1ccc(S(=O)(=O)N(CCCO)CC(O)CON=C2c3ccccc3-c3ccccc32)cc1 (configuration not stated),103,16,101,15,101,102,nt,nt,nt,nt,nt,nt,
Cc1cc(=O)oc2cc(Oc3ncccc3[N+](=O)[O-])ccc12,94,11,88,10,98,98,nt,nt,nt,nt,nt,nt,
Nn1c(SCC(=O)NC2CCCCC2)nnc1C1CC1,102,36,102,11,103,102,nt,nt,nt,nt,nt,nt,
COc1cc2c(-c3ccc(O)cc3)nc3c(c(C)nn3-c3ccccc3)c2cc1OC,200*[activator],5,89,8,468,100,1,100,96,97,98,102,
CCc1ccc(NC(=O)Nc2cccs2)cc1,-32*,10,-11*,-3,-20*,5.8*,1,105,98,106,103,96,
Cc1c(NC(=S)NC(=O)C2CCCCC2)c(=O)n(-c2ccccc2)n1C,7.8*,23,15*,-2,13*,17*,1,80,67*,78,77,62,
Cc1noc(C)c1C(=O)NCc1cccs1,nt,33,nt,nt,nt,nt,1,102,101,104,103,106,
Cc1ccc(CNC(=O)C2CC(c3ccccc3F)=NO2)cc1 (configuration not stated),97,nt,?,10,101,101,nt,nt,nt,nt,nt,nt,
Nc1ncncc1-c1ccc2ccccc2c1,116,nt,?,8,113,112,nt,nt,nt,nt,nt,nt,
O=C1CC(c2ccc(S(=O)(=O)NCCOc3ccccc3)cc2)CN1 (configuration not stated),nt,33,nt,nt,nt,nt,2,101,97,100,97,103,
CCOC(=O)N1CCN(CC(=O)Nc2c(C(=O)OC)[nH]c3ccccc23)CC1,124,18,175*[activator],106*,103,98,0,106,99,110,107,100,RGS4-Gao HTS=124*
CCC(=O)c1ccc(SC(=O)N(C)C)cc1O,104,nt,?,5,100,101,nt,nt,nt,nt,nt,nt,
O=C(NCC1(c2ccccc2)CCCC1)C(=O)N1CCOCC1,83,12,81,12,21*,66,0,102,106,105,104,80,RGS4-Gao HTS=83*
COc1ccc(C(=O)CCC(=O)Nc2cccc(Cl)c2)cc1,98,15,95,11,101,99,nt,nt,nt,nt,nt,nt,
Cc1nn(C(C)C(=O)O)c(=O)c2ccccc12 (configuration not stated),94,8,95,5,67,90,nt,nt,nt,nt,nt,nt,
CCc1nc2ccccc2c(=O)n1NC(=O)c1c(O)c2ccccc2n(CC)c1=O,104,17,101,11,101,99,nt,nt,nt,nt,nt,nt,
COc1cc(CC(NC(C)=O)C(=O)NC2CCN(c3nc(OC)nc(OC)n3)CC2)cc(OC)c1 (configuration not stated),100,nt,?,7,102,100,nt,nt,nt,nt,nt,nt,
O=C(COC(=O)c1ccccc1)NCc1cccs1,104,9,102,5,108,103,nt,nt,nt,nt,nt,nt,
COC1CCN(C(=O)CC2C(=O)NCCN2CC2CCCCC2)CC1 (configuration not stated),98,15,98,1,97,100,nt,nt,nt,nt,nt,nt,
